{"source": "PubChem BioAssay (NCI)", "note": "The panel holds about 83,000 compounds, 20% with a hit somewhere; the sample as a whole holds those more often.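 Values shown are percent growth following 48 h exposure of cells in 96-well plates to a single concentration of compound; below 10 was considered active.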 Unmarked numbers belong to inactive results. Calls of active or inactive are those of the source."}
{"test_system": "HL-60(TB) leukemia", "assay": "NCI-60 one-dose screen, 48 h (100 = growth as untreated, 0 = no growth, -100 = all killed)", "details": "10 µM unless noted"}
{"compound": "COc1ccc(C2CC(c3ccc(Nc4nc(NCCO)nc(Nc5ccc(Cl)cc5)n4)cc3)=Nc3c(N)nc(N)nc3N2)cc1", "note": "(centres undefined)", "growth": "36.6%"}
{"compound": "O=C(CN1CCN(c2cc(=O)[nH]c3ccc(F)cc23)CC1)N(c1ccccc1)c1ccccc1", "growth": "106%"}
{"compound": "COc1cc(/C=C2\\SC(=O)NC2=O)ccc1OCC(=O)Nc1ccc(C(=O)/C=C/c2cc3ccccc3nc2Cl)cc1", "growth": "93.7%"}
{"compound": "Nc1nc(-c2cccc([N+](=O)[O-])c2)c(N=Nc2ccccc2[N+](=O)[O-])s1", "growth": "96.5%"}
{"compound": "COc1cc(/C=C/C(=O)c2ccc(NC(=O)CSc3nnc(-c4ccc(-c5nc6ccc(Cl)cc6[nH]5)cc4)o3)cc2)cc(OC)c1OC", "growth": "73.6%"}
{"compound": "Cc1cc2nc(C(Cl)Cl)nc(-c3ccco3)n2n1", "growth": "-4.98% (active)"}
{"compound": "COc1ccc(OC)c(CCn2cncc2-c2c[nH]c3ccc(Cl)cc23)c1", "growth": "7.06% (active)"}
{"compound": "Cc1cc(F)cc(NS(=O)(=O)c2ccc(-c3cnc(C4CC4)o3)cc2)c1", "growth": "1.67% (active)"}
{"compound": "C=C(C=O)[C@@H]1CC[C@]2(CO)CC[C@]3(C)[C@H](CC[C@@H]4[C@@]5(C)CCCNC(C)(C)[C@@H]5CC[C@]43C)[C@@H]12", "growth": "-10.2% (active)"}
{"compound": "CC(C)(C)n1cc(-c2ccnc(NCCCNS(=O)(=O)c3cccc(F)c3)n2)c(-c2ccc(Cl)c(O)c2)n1", "growth": "128%"}
{"compound": "COc1ccc(NS(=O)(=O)c2ccc(-c3cnc(C4CC4)o3)cc2)cc1Cl", "growth": "3.27% (active)"}
{"compound": "CCCSc1nc(Nc2ccc(/C(C)=N\\NC(N)=S)cc2)c(C#N)c(-c2ccc(OC)cc2)n1", "growth": "74%"}
{"compound": "Cc1occc1-c1nc2s/c(=C/c3ccc(-c4cc(C(F)(F)F)ccc4Cl)o3)c(=O)n2n1", "growth": "106%"}
{"compound": "CN1CCN(Cc2ccc(NC(=O)c3cncc(C#Cc4cnc(N)nc4)c3)cc2C(F)(F)F)CC1", "growth": "19.4%"}
{"compound": "Nc1ccc(-c2nnc(SCc3ccc(O)c4ncccc34)o2)cc1", "growth": "-5.84% (active)"}
{"compound": "O=C(/C=C/C=C/c1csc(Br)n1)NO", "growth": "58.4%"}
{"compound": "O=C(CCCCCCN1CC(=O)N2[C@@H](c3cc(F)cc(F)c3)c3[nH]c4ccccc4c3C[C@H]2C1=O)NO", "growth": "16.2%"}
{"compound": "CCOP(=O)(OCC)OC[C@]12CCC(C)(C)C[C@H]1C1=CC[C@@H]3[C@@]4(C)CC[C@H](OP(=O)(OCC)OCC)C(C)(C)[C@@H]4CC[C@@]3(C)[C@]1(C)CC2", "growth": "8.99% (active)"}
{"compound": "Clc1ccc(-c2nc3ccc(/C(=N\\N=C\\c4ccccc4)c4ccccc4)cc3[nH]2)cc1", "growth": "73.3%"}
{"compound": "Cn1c2ccc(Br)cc2c2c3c(c4c5cc(F)ccc5oc4c21)C(=O)N(O)C3=O", "growth": "99.6%"}
{"compound": "COC(=O)c1[nH]nc2c1C1(C(=O)c3cccc4cccc1c34)C(C#N)=C(N)O2", "note": "(centres undefined)", "growth": "82.5%"}
{"compound": "COc1c(N2CC3CCCNC3C2)c(F)cc2c(=O)c(C(=O)N/N=C/c3ccc(Br)cc3)cn(C3CC3)c12", "note": "(centres undefined)", "growth": "84%"}
{"compound": "C#Cc1nc(C(=O)NCCC(=O)Nc2ccc(NC(=O)c3ccc(/C=C/C(=O)c4nccn4C)cc3)cc2)cs1", "growth": "12.2%"}
{"compound": "Cc1ccc2c(n1)C(=O)C(Cl)=C(Nc1ccc(C(C)C)cc1)C2=O", "growth": "-0.278% (active)"}
{"compound": "CCOC(=O)C1=C(C)Nc2nc3ccccc3n2C1c1cccc(Br)c1", "note": "(centres undefined)", "growth": "22.8%"}
{"compound": "Nc1c(C(=O)Nc2ccc(C(F)(F)F)cc2)sc2nc(-c3cnccn3)cc(-c3cccs3)c12", "growth": "51.9%"}
{"compound": "NC(N)=Nc1ccc(Oc2cccc(NC(N)=Nc3ccc(Cl)c(C(F)(F)F)c3)c2)cn1", "growth": "0.375% (active)"}
{"compound": "N#Cc1cccc(/C(N)=N/C(N)=N/c2nc3ccccc3s2)c1", "growth": "4.28% (active)"}
{"compound": "COc1ccc(CCOc2cc3c(cc2OC)CCN(C(=O)NCc2cocn2)C3c2ccc(C)cc2C)cc1", "note": "(centres undefined)", "growth": "5.9% (active)"}
{"compound": "COc1cc(OC)cc(C(=O)Nc2cccc(C#Cc3cccc4[nH]nc(N)c34)c2)c1", "growth": "1.62% (active)"}
{"compound": "Clc1ccc(-c2csc(N/N=C/c3nc4ccccc4n3C3CC3)n2)cc1", "growth": "107%"}
{"compound": "O=C(CSc1nccc(=O)[nH]1)Nc1ccc(-c2nc3ccccc3[nH]2)cc1", "growth": "115%"}
{"compound": "CC(=O)c1ccc(NC(=O)COc2ccc(C3SCC(=O)N3c3ccc(Br)cc3)cc2)cc1", "note": "(centres undefined)", "growth": "96.7%"}
{"compound": "CCCCCCNC(=O)Oc1ccc(/C(=C(/C)c2ccccc2)c2ccc(OCCN3CCCCCC3)cc2)cc1", "growth": "-39.6% (active)"}
{"compound": "CCN(CC)c1ccc(NC2=C(Cl)C(=O)c3nc(C)ccc3C2=O)cc1", "growth": "-34.6% (active)"}
{"compound": "COc1ccc(C(=O)n2cc(C=O)c3ccccc32)cc1", "growth": "93.7%"}
{"compound": "C#Cc1nc(C2=C(C)C(O)CC2)cs1", "note": "(centres undefined)", "growth": "94.2%"}
{"compound": "CCO/C=N/C1=C(C#N)C(c2ccc(Cl)cc2)c2sc3c(C)cccc3c2O1", "note": "(centres undefined)", "growth": "-12.7% (active)"}
{"compound": "O=C(NCCCNc1cc(-c2cn(-c3ccccc3)nc2-c2cccc(O)c2)ccn1)Nc1cccc(C(F)(F)F)c1", "growth": "24.7%"}
